# Hits are enriched below; roughly 19% of the tested compounds scored in any of these assays.
# HT1080-NT tox: kills 2HG-producing HT-1080-NT fibrosarcoma cells; HT-1080-NT fibrosarcoma viability, CellTiter-Glo ATP luminescence, 48 h; Potency, µM (doses to about 46.1 µM), for the others: top-dose activity, negative = less viability, hits mostly cytotoxic; 360,000 compounds, 1.6% hits; AID 686970;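 note: NT is the 2HG producing partner of a matched IDH1 knockdown line; potency is the fitted concentration of half-maximal effect; 0% = DMSO-treated cells and -100% = media-only wells without cells; nearly all actives have a fitted effect of over 55% in size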
#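 A 48-hour cytotoxicity screen used HT-1080-NT cells plated 2 hours before compound delivery. ATP-based CellTiter-Glo luminescence measured viability, normalized to DMSO and no-cell controls.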
# DT40 TDP1 no CPT: qHTS for Inhibitors of human tyrosyl-DNA phosphodiesterase 1 (TDP1): qHTS in cells in absence of CPT; Potency, µM (titrated, usually from 46.2 µM), inactives show at the top dose activity change, negative = growth inhibition, usual class: inhibitors; DT40 Tdp1-/- hTDP1 cells, no CPT, ATP luminescence, 48 h; 420,000 compounds, 15% hits; AID 686978, 2013; note: potency is the fitted concentration of half-maximal effect; nearly all actives have a fitted effect of over 55% in size
#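 Cells were dispensed at 400 per well, compounds added by pin tool, plates incubated ≥48 hr at 37 °C, then CellTiter-Glo added for 30 min at room temperature before luminescence reading. Line: DT40 Tdp1-/- complemented with hTDP1; camptothecin omitted.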
# DT40 TDP1 CPT: DT40-hTDP1 cell growth loss with CPT. chicken DT40 Tdp1-/-;hTDP1 cells + 20 nM CPT, ATP luminescence, 48 h. Potency, µM (doses to about 46.2 µM), without a hit: at the highest dose activity change, negative = growth inhibition, hits mostly inhibitors. 420,000 compounds, 12% hits. AID 686979; note: potency is the fitted concentration of half-maximal effect; nearly all actives have a fitted effect of over 55% in size
#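 Chicken DT40 Tdp1-/- cells stably complemented with human TDP1 were seeded at 400 cells/well in medium containing 20 nM camptothecin, exposed to pin-transferred compounds, and grown at 37 °C for at least 48 hr. Viability was read as ATP luminescence.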
# IL1B secr inh: inhibitors of inflammasome signaling (IL-1 beta secretion); 360,000 compounds, 4.7% hits; activity change, % at 57.5 µM; AID 743279; THP-1 LPS/ATP IL-1B secretion, AlphaLISA, 16 h; hits give low values; in the data active = activity change below about -50%; inconclusive = mostly about -30% to -49%
#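 Secreted IL-1B measured by AlphaLISA bead assay after 16 h compound exposure of THP-1 cells; compounds (final up to 57.5 uM) added 1 h before LPS (250 ng/mL) and ATP (1.25 mM) stimulation; lower signal means less secretion.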
# HT1080 IDH1KD tx: kills HT-1080 cells with IDH1 knockdown. HT-1080 IDH1 knockdown viability, ATP luminescence, 48 h. Potency, µM (doses to about 46.1 µM), inactives show top-dose activity, negative = toxicity, hits mostly cytotoxic. 360,000 compounds, 2% hits. AID 686971;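 note: potency is the fitted concentration of half-maximal effect; 0% = DMSO wells and -100% = cell-free medium wells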
#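 IDH1KD HT-1080 cells, 750/well, RPMI + 5% FBS; compound pinned after 2 h settling; 48 h, 37 °C; CellTiter-Glo luminescence; % activity normalised to DMSO and no-cell wells; curves fitted, classed by r2 and efficacy.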
# * = called active by the depositor; u = inconclusive; x = not tested or not shown; [ ] = another dose, or the depositor's remark. Unless noted, calls come from the whole dose curve; as a rule, active = well fitted curve in the direction sought with a large enough effect; inconclusive = small, poorly fitted or top-dose-only effect, or another doubt; inactive = no such curve, though single readings can be large; an effect the other way counts as inactive or inconclusive. Unless noted, % is set by controls: 0 for no effect and ±100 for the full control effect.
SMILES,HT1080-NT tox,DT40 TDP1 no CPT,DT40 TDP1 CPT,IL1B secr inh,HT1080 IDH1KD tx
CCCOc1ccc(CNC(=O)CCCN2C(=O)CSc3c2c(C)nn3-c2ccccc2)cc1,x,u,20.6µM*,x,x
COc1ccc(CCNCc2c(C(=O)O)c(C)n(Cc3ccccc3C)c2C)c(OC)c1,x,18.4µM*,u,x,x
O=C(COC(=O)c1ccccc1Nc1ccccc1)c1ccccc1,-3.2%,-25.1%,-15.7%,-60.0*,-23.0%
COc1cccc(Cn2nc3c4cc(F)ccc4n(Cc4ccc(F)cc4)cc-3c2=O)c1,8.9%,u,-9.0%,22.1,1.7%
COc1cc(C=C2CCCC(=Cc3ccc(OCC4CO4)c(OC)c3)C2=O)ccc1OCC1CO1 (stereo not drawn),16.4µM*,3.66µM*,5.8µM*,-104.5*,u
CCN(Cc1ccc(OC)c(F)c1)C(=O)CCl,18.4µM*,4.11µM*,4.11µM*,-96.0*,16.4µM*
CCOC(=O)c1cnc(-c2ccc(C(F)(F)F)cn2)[nH]c1=O,5.1%,-14.1%,1.6%,2.4,7.1%
Cc1cccc(C(=O)N[C@H](C(=O)Nc2ccc(C)c(S(=O)(=O)N(C)C)c2)C(C)C)c1,3.5%,14.6µM*,u,-10.3,1.3%
CC(=O)N1c2ccc(S(=O)(=O)N3CCC(C(=O)N4CCN(c5cccc(C(F)(F)F)c5)CC4)CC3)cc2CC1C (stereo not drawn),u,2.31µM*,8.2µM*,-29.9,-27.9%
O=S(=O)(c1ccc(Cl)cc1)c1nnn2c1nc(NCc1cccs1)c1sccc12,x,23.1µM*,u,x,x
c1csc(CN2CCOCC2)c1,-2.0%,-2.2%,-1.9%,-10.9,3.2%
Cn1c(=O)[nH]c(=O)c2c1nc(N(CCO)Cc1ccccc1)n2CCCc1ccccc1,-9.7%,u,25.9µM*,-8.0,-24.4%
COCc1ccc(CN2CCOc3ccc(C4=CCCCC4)cc3C2)o1,x,u,2.6%[9.04 µM],x,x
Cc1[nH]c2ccccc2c1C1N2CC3(C)CN1CC(C)(C2)C3=O (stereo not drawn),x,-13.5%,-14.6%,x,x
Cc1ccc(C)c(NC(=O)C(=O)NCc2ccccn2)c1,25.1%,3.7%,9.0%,-2.9,23.9%
CC(C)(C)n1nnnc1C(c1cccs1)N(Cc1ccc(Cl)cc1)CC1CCCO1 (stereo not drawn),-25.7%,16.4µM*,20.6µM*,0.0,u
COc1cccc(N2C(C(C)=O)=NN(c3ccccc3)C2c2ccc(N3CCOCC3)cc2)c1 (stereo not drawn),-15.6%,16.4µM*,18.4µM*,5.3,-11.4%
CC(C)NC(=O)C1(C)CCCN1C(=O)c1ccccc1Br (stereo not drawn),u,0.7%,-1.7%,50.1,19.0%
Cc1ccc(O)c(NC(=O)CSc2n[nH]c(-c3ccccc3)n2)c1,-7.8%,16.4µM*,u,88.0,-22.4%
Cc1cc(C)cc(C(=O)NC(CC(N)=O)c2ccc(N3CCC(Br)CC3)c([N+](=O)[O-])c2)c1 (stereo not drawn),16.8%,u,u,0.8,6.5%
CCCC(C(=O)NNC(=O)c1ccncc1)c1ccccc1 (stereo not drawn),0.5%,-13.3%,4.2%,-14.5,10.3%
OCCNCCCOc1cccc(Cl)c1Cl,x,0.211µM*,0.188µM*,x,x
O=C(CSCc1ccc(Cl)cc1)NCc1ccc2c(c1)OCO2,-17.0%,-16.6%,-0.4%,-8.3,-2.0%
Nc1cnn(C2OC(CO)C(O)C2O)c(=O)n1 (stereo not drawn),-8.8%,-8.9%,8.1%,26.2,-29.1%
COc1ccc2[nH]cc(CCNc3ncnc4ccc(-c5cccnc5)cc34)c2c1,x,23.1µM*,14.6µM*,x,x
SMILES,HT1080-NT tox,DT40 TDP1 no CPT,DT40 TDP1 CPT,IL1B secr inh,HT1080 IDH1KD tx
Cc1cccc(-c2cnc(C(O)c3ccc(Cl)cc3C)[nH]2)c1 (stereo not drawn),u,18.4µM*,u,-7.6,u
Cc1nc(-c2ccccc2)sc1-c1ccc(SCC(=O)Nc2cccc(C(F)(F)F)c2)nn1,x,-22.7%,u,x,x
COc1ccc2nc(N=Nc3ccc(O)c4ccccc34)sc2c1,7.31µM*,1.3µM*,1.3µM*,-0.2,5.8µM*
Cc1cc(N2CCC(N(C)C3CCCC3)CC2)nc2cc(O)ccc12,-23.7%,18.4µM*,u,-21.5,-12.5%
O=C(CSc1nc2ccccc2n1CC(=O)Nc1ccc(F)cc1F)Nc1ccc(F)cc1,x,-4.7%,u,x,x
CCN(CC)c1nc(SCCOC(=O)Nc2ccccc2)nc(N(CC)CC)n1,u,u,18.4µM*,-20.1,u
CCN(CC)CCNS(=O)(=O)c1ccc(OC)c(Br)c1,9.8%,-7.4%,4.4%,0.1,12.3%
CC(C)(C)OC(=O)C[C@@H]1C/C=C\C[C@@H](CC(=O)NCCO)C(=O)N[C@H](C(C)(C)C)COC1=O,13.3%,0.7%,-0.6%,0.7,15.2%
Cc1cc(C(=O)NC2CC2)c2ccccc2n1,0.6%,5.2%,10.1%,-0.1,15.1%
O=S(=O)(NCC1CCN(c2ccc(S(=O)(=O)N3CCOCC3)cc2)CC1)c1ccc(F)cc1,-22.4%,20.6µM*,23.1µM*,-5.0,-17.0%
Cc1cccnc1-c1cccc2c1OC(CNC(=O)/C=C/c1cccs1)C2 (stereo not drawn),x,u,18.4%[9.04 µM],x,x
CC1CCCN(C(=O)CSc2nnc(-c3cccnc3)n2C2CCCCC2)C1 (stereo not drawn),-4.2%,-17.1%,-24.4%,-0.9,8.8%
COc1ccc(NC(=O)c2ccc(CNc3c(N4CCCC4)c(=O)c3=O)cc2)cc1Cl,26.9%,-9.8%,-17.2%,u,6.0%
CCCC(=O)Nc1nc(-c2ccccc2)c(CC)s1,0.3%,u,u,-7.1,2.0%
CCSc1ncc(Cl)c(C(=O)Nc2sc3c(c2C(=O)NCc2cccnc2)CCCC3)n1,3.3%,u,-27.6%,-10.0,18.5%
C=CCC1(CC=C)CCCN1C(=O)CC1C(=O)NCCN1Cc1cccc(OC)c1OC (stereo not drawn),6.6%,u,-14.1%,-2.0,13.5%
Cc1c(C)c2c(OCC(=O)NCc3cccnc3)cc3c(c2oc1=O)CCC(C)(C)O3,-8.7%,-9.8%,-4.5%,11.0,-3.5%
Cc1c2ccncc2cc2c1[nH]c1ccccc12,18.4µM*,6.51µM*,5.8µM*,-96.5*,13µM*

# Compound activity (PubChem)
